± gives the standard deviation of the averaged measurements.
Columns and labels:
[1] = tested on: (+)-isopinocamphone A-neuron OSN class; experiment: net action potential response of A-neuron (blank-subtracted) (spikes/s (Hz)); higher = stronger excitation; settings: 10 µg on filter paper; neuron: A neuron (large spike amplitude)
Summary of the method: (§1)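 Spikes were counted in AutoSpike for the large-amplitude A-neuron or the small-amplitude B-neuron, using 0.5 s windows across 1–4 sensilla. Responses were reported as spikes/s after subtraction of the pre-stimulus count and of the blank, averaged across sensilla. The recordings came from one fixed antenna of live lab-reared adult Ips typographus via tungsten electrodes under a humidified, charcoal-filtered airstream of 1.8 L/min, with each compound given as 10 μg in paraffin oil on filter paper in a pipette, pulsed for 0.5 s at 0.3 L/min.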

[2] = tested on: (+)-trans-4-thujanol A-neuron OSN class; experiment: as above; settings: 10 µg on filter paper; neuron: A neuron (large spike amplitude)
Summary of the method: as §1

[3] = tested on: (5S,7S)-trans-conophthorin A-neuron OSN class; experiment: as above; settings: 10 µg on filter paper; neuron: A neuron (large spike amplitude)
Summary of the method: as §1

[4] = tested on: ipsdienol A-neuron OSN class; experiment: as above; settings: 10 µg on filter paper; neuron: A neuron (large spike amplitude)
Summary of the method: as §1

[5] = tested on: myrcene A-neuron OSN class; experiment: as above; settings: 10 µg on filter paper; neuron: A neuron (large spike amplitude)
Summary of the method: as §1

[6] = tested on: p-cymene A-neuron OSN class; experiment: as above; settings: 10 µg on filter paper; neuron: A neuron (large spike amplitude)
Summary of the method: as §1

[7] = tested on: lanierone-responsive B-neuron OSN class (ItypOR36); experiment: net action potential response of lanierone B-neuron (blank-subtracted) (spikes/s (Hz)); higher = stronger excitation; settings: 10 µg on filter paper, neuron: B neuron (small spike amplitude)
Summary of the method: as §1

[8] = co-localized A-neuron class: (4S)-cis-verbenol
[9] = co-localized A-neuron class: (5S,7S)-trans-conophthorin
[10] = co-localized A-neuron class: (+)-isopinocamphone
[11] = co-localized A-neuron class: (+)-trans-4-thujanol
[12] = co-localized A-neuron class: ipsdienol
[13] = co-localized A-neuron class: myrcene
[14] = co-localized A-neuron class: p-cymene

SMILES | net action potential response [1] | net action potential response [2] | net action potential response [3] | net action potential response [4] | net action potential response [5] | net action potential response [6] | net action potential response [7, 8] | net action potential response [7, 9] | net action potential response [7, 10] | net action potential response [7, 11] | net action potential response [7, 12] | net action potential response [7, 13] | net action potential response [7, 14]
CC1=CCC(=C(C)C)CC1 [Terpinolene] | 3.33 ± 5.8 | 0.5 ± 5.5 | 4 ± 6.9 | 1.33 ± 1.1 | 2 | 20 ± 16 | 4.67 ± 6.4 | 2 ± 2 | -4 ± 2 | -3 ± 3.8 | 2 ± 5.3 | -8 | 0.667 ± 2.3
C=Cc1ccccc1 [Styrene] | 5.33 ± 6.1 | 8.5 ± 18 | 6 ± 7.2 | 0 ± 2 | -2 | 18.7 ± 15 | -6 ± 8.7 | -1.33 ± 1.1 | -4.67 ± 4.6 | -0.5 ± 6.6 | -1.33 ± 4.6 | 4 | -6 ± 2.8
CC(=O)c1ccccc1 [Acetophenone] | 2.67 ± 4.2 | 2 ± 2.8 | 2 ± 2 | -4 ± 5.3 | -2 | 4.67 ± 7.6 | 0 ± 5.3 | -3.33 ± 4.2 | -0.667 ± 2.3 | 1.5 ± 1 | -4.67 ± 3.1 | 4 | 1.33 ± 10
CC1=CC(=O)[C@@H]2C[C@H]1C2(C)C [(-)-Verbenone] | 0.667 ± 1.1 | 1 ± 4.8 | -5 ± 4.8 | 2 ± 2 | -6 | -0.667 ± 3.1 | 1.33 ± 6.4 | -0.667 ± 1.1 | -4.67 ± 6.1 | 4 ± 6.7 | 2 ± 4 | 6 | 2 ± 2
CCC/C=C/C=O [(E)-hex-2-enal] | -3.33 ± 2.3 | 1 ± 5.8 | 4.67 ± 4.2 |  | 2 | 3 ± 1.4 | -2.67 ± 18 | 0 ± 2 | -2.67 ± 3.1 | -1.5 ± 3.4 | 0.667 ± 1.1 | -6 | -2 ± 8.5

From the supplement of paper PMC11577813, “Eurasian spruce bark beetle detects lanierone using a highly expressed specialist odorant receptor, present in several functional sensillum types” (BMC Biology, 2024)
